Compounds with a hit are over-represented: about 12% of the library has one in this group of screens.
BAZ2B inh: inhibitors of human BAZ2B bromodomain; AlphaScreen BAZ2B-H3K14Ac peptide displacement; Q9UIF8; Potency, µM (top dose mostly 114 µM), inactives show at the highest dose activity change, negative = inhibition, hits mostly inhibitors; 360,000 tested, 4.4% active; also: % is scaled to controls: 0 for no effect and ±100 for the full control effect; nearly all actives have a fitted effect of over 60% in size
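Protein-peptide AlphaScreen: BAZ2B 50 nM, b-H3K14Ac 50 nM, 1x PBS pH 7.4 + 0.01% Tween-20. Preincubation 30 min RT; cpd 30 min RT (top 110 uM); beads 20 min RT, light-protected.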
Sfp inh: inhibitors of Bacillus subtilis Sfp phosphopantetheinyl transferase | Q9F4F7 | Biochemical Sfp PPTase activity, qHTS | Potency, µM, without a hit: largest response in the series, negative = inhibition, most hits filed as inhibitors | 310,000 tested, 3.5% active | AID 1490;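 also: the enzyme is Sfp with the accession as filed and its product quenches rhodamine fluorescence; 0% = enzyme reaction without inhibitor and -100% = no enzyme wells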
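After 15 min at room temperature with compound, 15 nM Sfp received 5 uM rhodamine-CoA plus 12.5 uM BHQ-2-ybbR (50 mM Hepes pH 7.6, 10 mM MgCl2). Rate came from the fluorescence difference over 30 min, ex 525/em 598 nm.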
HP1b chromo inh: HP1-beta chromodomain-methylated histone interaction inhibition. P83916. AlphaScreen HP1-beta / biotin-H3K9me3 peptide binding. Potency, µM (doses to about 114 µM), inactives show at the top dose activity change, negative = inhibition, actives largely listed as inhibitors. 390,000 tested, 0.56% active. AID 540317; also: nearly all actives have a fitted effect of over 70% in size
Target sequence (P83916 whole entry, looked up): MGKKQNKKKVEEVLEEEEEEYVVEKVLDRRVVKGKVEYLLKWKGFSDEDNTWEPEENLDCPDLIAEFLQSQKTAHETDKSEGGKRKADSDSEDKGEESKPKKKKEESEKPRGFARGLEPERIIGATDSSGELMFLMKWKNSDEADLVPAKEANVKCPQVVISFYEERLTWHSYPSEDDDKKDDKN
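AlphaScreen: HP1-beta (50 nM) preformed 30 min with biotin-H3(1-18)K9me3 peptide (50 nM) in PBS pH 7.4, 0.01% Tween-20. Compound added for 30 min at RT, then streptavidin donor/nickel chelate acceptor beads (10 ug/mL) for 30 min.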
G9a block: blocks human histone lysine methyltransferase G9a; Q96KQ7; G9a H3K9 monomethylation, AlphaScreen, 2 h; 350,000 tested, 8.8% active; AID 504332; Potency, µM (series often up to 102 µM), without a hit: at the highest dose activity, negative = inhibition, most hits filed as inhibitors; also: % is scaled to controls: 0 for no effect and ±100 for the full control effect; nearly all actives have a fitted effect of over 75% in size
Target sequence (Q96KQ7 913-1193 limits assumed): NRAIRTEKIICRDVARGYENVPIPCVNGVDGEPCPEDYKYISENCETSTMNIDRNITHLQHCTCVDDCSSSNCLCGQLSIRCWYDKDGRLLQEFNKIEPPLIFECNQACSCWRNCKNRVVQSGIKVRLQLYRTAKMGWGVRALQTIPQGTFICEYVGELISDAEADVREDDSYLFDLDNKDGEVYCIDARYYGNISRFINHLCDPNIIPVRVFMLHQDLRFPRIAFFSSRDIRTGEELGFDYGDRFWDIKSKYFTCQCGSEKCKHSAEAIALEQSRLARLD
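AlphaScreen read-out: biotin-H3K9 peptide (500 nM) methylation by 20 nM enzyme with 20 uM SAM, 2 h at room temperature after 15 min compound preincubation; anti-monomethyl H3K9 antibody plus donor/acceptor beads, 10 min dark.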
JMJD2A Tudor: JMJD2A Tudor domain (human) inhibition. AlphaScreen JMJD2A-Tudor / H3K4me3 peptide binding. O75164. Potency, µM (highest dose often 114 µM), for inactives: at the top dose activity change, negative = inhibition, actives largely listed as inhibitors. AID 504339. 390,000 tested, 4.4% active; also: % is scaled to controls: 0 for no effect and ±100 for the full control effect; nearly all actives have a fitted effect of over 50% in size
L3MBTL1 block: inhibitors of human L3MBTL1. Q9Y468. AlphaScreen L3MBTL1–H3K9me1 peptide binding. Potency, µM (series often up to 57.1 µM), without a hit: at the top dose activity, negative = inhibition, hits mostly inhibitors. 230,000 tested, 0.66% active. AID 485360; also: % is scaled to controls: 0 for no effect and ±100 for the full control effect; nearly all actives have a fitted effect of over 60% in size
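AlphaScreen proximity signal between nickel-chelate acceptor and streptavidin donor beads (final 10 ug/mL) reports binding of 50 nM L3MBTL1 to 75 nM biotin-H3 K9me1 peptide; complex incubated with compounds 30 min at room temperature; cefsulodin titration as control.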
The depositor's hits bear a star; ? = inconclusive; . = no result shown; [ ] = dose if it differs, or a comment. Calls follow the shape of the dose curve; as a rule, active = well fitted curve in the direction sought with a large enough effect; inconclusive = small, poorly fitted or top-dose-only effect, or another doubt; inactive = no such curve, though single readings can be large; an effect the other way counts as inactive or inconclusive. Potency is read from the fitted curve at half-maximal effect.

SMILES | BAZ2B inh | Sfp inh | HP1b chromo inh | G9a block | JMJD2A Tudor | L3MBTL1 block
CCc1c(C)sc(NC(=O)c2cc(C3CC3)on2)c1C#N | 10% | 0% | -1% | 45µM* | 0% | 0%
CCOC(=O)C1CCN(C(=O)c2cc3sc(C)cc3n2C)CC1 | ? | . | -8% | -4%[59 µM] | ? | .
Fc1c(F)c(F)c(/C=N/NC(=S)Nc2cccnc2)c(F)c1F | -12% | 2% | 30% | 47%[12.7 µM] | -20% | -15%
Cc1cccc(-c2noc(CCC(=O)NCCc3ccccc3)n2)c1 | 15% | 9% | 54% | 9% | -11% | .
CSc1ccccc1C(=O)NCC(c1ccco1)N(C)C (configuration not stated) | -17% | 15% | 22% | 40µM* | -2% | .
Cc1cc(C(=O)CSC(C)c2nc3ccccc3c(=O)[nH]2)c(C)n1C (configuration not stated) | -37% | -26% | 11% | 50µM* | -25% | 6%
N=C1N(c2ccccc2)C(=S)C(=Nc2ccccc2)N1c1ccccc1 | . | . | 45µM* | . | 25µM* | .
Cc1cc(C(=O)N/N=C/c2ccc(-c3ccc([N+](=O)[O-])cc3Cl)o2)n[nH]1 | 79µM* | -20% | 20% | 50µM* | ? | .
NNc1nc2cc3c(cc2s1)OCCO3 | ? | 40µM* | 25% | 71µM* | -3% | .
CC(=NNC(=S)N1CC2CCC(CC2)C1)c1cccc(C)n1 | . | . | ? | . | 22µM* | .
O=[N+]([O-])c1cccc(-c2ccc(CN3CCN(c4ccccc4)CC3)o2)c1 | 45µM* | ? | ? | 40µM* | 35µM* | ?
Nc1cc(C(=O)O)ccc1Sc1ccccc1C(=O)O | -33% | 16µM* | -8% | 4.5µM* | -32% | .
C=CCNc1nc(=S)[nH]c2cc(OC)c(OC)cc12 | -23% | -11% | 16% | 25µM* | ? | 1%
Cc1nc2c(C(=O)NCCc3ccc(Cl)cc3)c[nH]n2c(=O)c1Cc1ccc(Cl)cc1 | -28% | . | 21% | 23%[59 µM] | ? | .
CC(C)(C)OC(=O)N1CCC(c2nnc(SCc3ccccc3)o2)CC1 | 7% | . | 35% | 21%[59 µM] | 7% | .
CC(=O)Nc1ccc(Nc2nc(-c3sc(C)nc3C)cs2)cc1 | ? | -14% | -2% | ? | -26% | -7%
CCOC(=O)c1cc2c(=O)n3ccccc3nc2n(CCCOC)c1=NC(=O)c1cc2ccccc2o1 | -20% | . | 66% | 7%[59 µM] | 7% | .
CC(=O)c1cccc(CN2CCCC(C(=O)Nc3ccc(-c4ccco4)cc3)C2)c1 (configuration not stated) | 40µM* | 56µM* | 18µM* | 10µM* | ? | .
CCOC(=O)C1CCN(c2cc3c(cc2NC(=O)c2ccccc2F)n(C)c(=O)n3C)CC1 | 50µM* | -7% | 12% | 8%[0.0925 µM] | -23% | .
O=C(c1cccnc1)N1CCN(CCCc2ccccc2)CC1 | . | ? | 56µM* | ? | 5µM* | 0%
O=C(O)C1=C[C@@H](c2ccc(F)cc2)C[C@@H](OCCCCO)O1 | 79µM* | 9% | 21% | ? | ? | .
S=C(NCCCN1CCOCC1)N1CCN(c2nc(-c3ccccc3)cs2)CC1 | ? | 45µM* | -14% | 56µM* | ? | -23%
COc1cccc(NC(=O)Cn2c(=O)n(CCCC(=O)NCc3ccc4c(c3)OCO4)c(=O)c3ccccc32)c1 | 3% | . | 3% | 6%[59 µM] | -13% | .
O=C1/C(=C/c2cccc(Br)c2)SC(=S)N1CCC(=O)N(CCO)c1ccccc1 | ? | 1% | -24% | . | 32µM* | -16%
O=C(CCc1c[nH]c2ccccc12)OCc1cccc([N+](=O)[O-])c1 | ? | 4% | ? | 40µM* | ? | .
SMILES | BAZ2B inh | Sfp inh | HP1b chromo inh | G9a block | JMJD2A Tudor | L3MBTL1 block
CCCn1c(-c2ccc(F)cc2)n[nH]c1=S | 17% | -4% | 15% | 22µM* | 5.6µM* | -6%
CCOC(=O)c1cnc2ccc(C)cc2c1Nc1ccc(N2CCOCC2)cc1 | 35µM* | -19% | 22µM* | 40µM* | 28µM* | ?
O=C(C1CCCN(Cc2ccccc2F)C1)N1CCCC1 (configuration not stated) | 56µM* | -20% | ? | 40µM* | 28µM* | 3%
COC(=O)C1=C(Nc2ccccc2NC(=O)c2ccccc2C(=O)O)CSC1 | ? | 45µM* | 36% | -19% | -14% | .
Cc1cccc(N2CCN(C(c3ccccc3)c3nnc(-c4ccccc4F)o3)CC2)c1C (configuration not stated) | -4% | . | 19% | 3%[59 µM] | 3% | .
CCC(=O)Nc1sc(C(=O)Nc2ccccc2F)c(C)c1C(=O)OC | -6% | 6% | 32% | . | 1% | 4%
COc1cc(NC(=O)CSc2ccc(-c3ccco3)nn2)cc(OC)c1 | -38% | 28µM* | 29% | ? | -32% | .
Cc1ccc(Cl)cc1N1CCN(C(=O)COc2cc(=O)n(C)c3ccccc23)CC1 | ? | . | 23% | -33%[59 µM] | -18% | .
O=C(COC(=O)/C=C/c1ccc(Br)o1)Nc1ccccc1F | 56µM* | 4% | . | ? | . | ?
c1ccc(CNc2ncnc3nc(N4CCOCC4)[nH]c23)cc1 | . | . | 33% | . | -13% | .
O=C(Cc1ccccc1)Nc1ccc(NC(=S)NC(=O)c2ccccc2)cc1 | -7% | -3% | 14% | 4% | -3% | .
Oc1cccc2cc3cccc(O)c3c(O)c12 | 40µM* | 13% | -8% | ? | ? | -15%
Cc1ccc(N2CCN(S(=O)(=O)c3ccc(-n4cnnn4)cc3)CC2)c(C)c1 | -11% | 5% | 23% | -8% | -12% | .
COc1ccc(C2C3C=CCC(c4cccc(-c5ccc(N(C)C)cc5)c4)C3C(=O)N2Cc2ccccc2)cc1Cl (configuration not stated) | . | 4% | -11% | . | ? | .
CCOc1ccc2nc(SCC3CC3(Cl)Cl)[nH]c2c1 (configuration not stated) | -19% | 9% | 31% | 45µM* | 3% | -4%
COc1ccccc1CNCc1cccc(Oc2ccccc2)c1 | 25µM* | -13% | -9% | 8.9µM* | 40µM* | 5%
O=C(NCCc1ccccc1)c1cccc(Br)c1 | -1% | -9% | 58% | . | 7% | 9%
COC(=O)N1CCN(/[N+]([O-])=N/Oc2ccc([N+](=O)[O-])cc2[N+](=O)[O-])CC1 | . | -9% | 39% | . | -12% | .
CC(=O)Nc1ccc(Nc2nc(Nc3ccc(Cl)cc3)nc(N3CCOCC3)n2)cc1 | . | . | 3%[57 µM] | . | -14%[57.1 µM] | .
Cc1cc(C)cc(NC(=O)CSc2nnc(CNC(=O)c3ccco3)o2)c1 | -18% | 9% | 14%[57 µM] | 2% | -17% | .
